# The campaign covered roughly 330,000 compounds. About 1,700 (0.52%) were called active. Many of the other results were omitted from the sample, so actives are more common in it than they were. Unmarked numbers belong to inactive results.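 How the source made its calls: active means GFP response versus DMSO above a set limit, roughly screen mean plus 3 SD (cut at about 180% in these data); inconclusive means fewer than 70 cells counted for a yeast strain; inactive means the rest.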
# Assay: TOR pathway GLN3 branch reporter MEP2-GFP changes – S. cerevisiae, multiplex flow cytometry, MLPCN library, primary screen (AID 2016);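 further: median GFP fluorescence of the barcode-gated MEP2-GFP cells per well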
# Conditions: S. cerevisiae MEP2-GFP strain, 3 h, at 10 µM, active compounds read high, 100% = DMSO control level
row,Compound,GFP response vs DMSO
1,CC(=O)Nc1ccc(NC(=O)CC2CCCC2)cc1,779% [may fluoresce violet] (active)
2,CCCS(=O)(=O)Nc1ccc(-c2cn3c(n2)SCC3)cc1,255% [may fluoresce violet] (active)
3,O=[N+]([O-])c1ccc(N/N=C/c2ccccc2)cc1,102%
4,Cc1ccc2sc(N(CCN(C)C)C(=O)/C=C/c3cccs3)nc2c1C,253% [may fluoresce violet] (active)
5,C[N+](C)(C)CCNC(=O)c1cc[n+](Cc2ccccc2)c(/C=N/O)c1,104%
6,COc1ccc(CCNC(=S)N2CCN(S(=O)(=O)c3ccc(F)cc3)CC2)cc1,103%
7,O=C(CS(=O)(=O)c1cn(Cc2cccc(F)c2)c2ccccc12)N1CCCCC1,236% [may fluoresce violet] (active)
8,Nc1nc(Sc2ncccc2[N+](=O)[O-])n[nH]1,96.3%
9,O=[N+]([O-])c1ccc(N2CCN(S(=O)(=O)c3ccc4ccccc4c3)CC2)cc1NCc1ccco1,91.1%
10,Cc1nc2c(ncn2-c2ccccc2)c(=O)n1NC(=O)CN1CCCC1,194% [may fluoresce violet] (active)
11,CCOCc1nnc(NC(=O)CCC2CCCCC2)s1,110%
12,Cc1ccc2nnn(Cc3cccc(C(C)(C)C)c3O)c2c1,92.5%
13,CCS(=O)(=O)Nc1ccc(C2=NN(C(C)=O)C(c3cccs3)C2)cc1 (stereo not drawn),107%
14,CC1CC(NC(=O)/C(C#N)=C/c2ccc[nH]2)CC(C)(C)C1 (stereo not drawn),90.7%
15,COc1ccccc1C(=O)COC(=O)COc1ccc(C#N)cc1,114%
16,O=C(N/N=C/c1cccc([N+](=O)[O-])c1)C1CC(=O)N(c2ccc(Br)cc2)C1 (stereo not drawn),100%
17,O=C(Nc1nccs1)c1cc(S(=O)(=O)N2CCOCC2)c(Cl)cc1Cl,97.8%
18,Cc1cc(C)c2c(-c3ccc(F)cc3)c(C#N)c(=O)n(C)c2n1,95.2%
19,CCN(CCCNC(=O)CSc1cc(=O)n(C)c2cc(Cl)ccc12)Cc1ccccc1,102%
20,Cc1cccc2sc(N(CCCN(C)C)C(=O)CCS(=O)(=O)c3ccccc3)nc12,93.5%
21,COc1ccc(N2C(=O)CCC(C(=O)N(C)C3CCCCC3)C2c2ccc(OC)c(OC)c2)cc1 (stereo not drawn),99.1%
22,CCOC(=O)C1CCN(C(=O)Cc2c(C(=O)O)[nH]c3ccccc23)CC1,105%

row,Compound,GFP response vs DMSO
1,CCSc1sc(CC)cc1C=O,210% [may fluoresce violet] (active)
2,CN(c1ccccc1)c1ccc(/C=c2\s/c(=C(/C#N)C(=O)C(C)(C)C)n(Cc3ccco3)c2=O)cc1,343% (active)
3,O=C(NC1Cc2ccccc2C1)c1cc(COc2cccc(C(F)(F)F)c2)on1,104%
4,COc1ccccc1OCCNc1cc(N2CCOCC2)ccc1[N+](=O)[O-],106%
5,CCc1ccc2nc(N(CCCN(C)C)C(=O)c3ccc4c(c3)OCCO4)sc2c1,104%
6,C=CCc1cccc(/C=N/NC(=O)COc2ccc(-n3cnnn3)cc2)c1O,102%
7,Cc1cc(C=O)c(C)n1-c1ccc(NC2CCCCC2)c([N+](=O)[O-])c1,101%
8,CCn1c(=O)c([N+](=O)[O-])c(NCc2ccc3c(c2)OCO3)c2ccccc21,94.2%
9,O=C1C2N=NN(CC(=O)N3N=C(c4cccc5ccccc45)CC3c3ccccc3)C2C(=O)N1c1ccccc1 (stereo not drawn),299% [may fluoresce violet] (active)
10,CC(NC(=S)NC1CCCCC1)C(c1ccccc1)N1CCOCC1 (stereo not drawn),99.2%
11,O=C1N=C(N2CCOCC2)CS1,99.2%
12,COCc1cc(=O)n2[nH]c(C)c(-c3ccccc3)c2n1,97.4%
13,COc1cc(COCC(O)CN2CCN(Cc3ccc4c(c3)OCO4)CC2)cc(OC)c1OC (stereo not drawn),100%
14,CCOC(=O)C1CCN(C(=O)C2CCN(S(=O)(=O)CC)CC2)CC1,98.5%
15,O=C(c1ccncc1)N1CCN(S(=O)(=O)c2cc(C(F)(F)F)cc(C(F)(F)F)c2)CC1,103%
16,Cc1ccc(C(=O)Nc2ccn(C)n2)cc1,109%
17,CC(=O)O[C@]1(C(C)=O)CC[C@H]2[C@@H]3C=C(C)C4=CC(=O)CC[C@]4(C)[C@H]3CC[C@@]21C,180% [may fluoresce violet] (active)
18,COc1ccc(/C=C/CN2CCN(Cc3ccc(C)cc3)C(CCO)C2)cc1 (stereo not drawn),104%
19,NCCCCCC(=O)N/N=C/c1ccc2nccnc2c1,673% [may fluoresce violet] (active)
20,COc1ccc(/C=C(\C#N)c2c[nH]c3ccccc23)cc1,98.7%
21,O=C(NCC(=O)N1CCN(c2ccccc2F)CC1)c1cccs1,111%
22,CCOC(=O)c1[nH]c(C)c(C(=O)OCC(=O)N2c3ccccc3CC2C)c1C (stereo not drawn),105%

row,Compound,GFP response vs DMSO
1,CC(C)(C)C(=O)Nc1ccc(-c2cn3cccnc3n2)cc1,119%
2,COc1ccc(-n2nnnc2SCc2nc(N)nc(N3CCOCC3)n2)cc1,283% [may fluoresce violet] (active)
3,CCOc1ccc2nc(N(CCN(C)C)C(=O)c3ccc4ccccc4c3)sc2c1,233% [may fluoresce violet] (active)
4,Cc1ccc(C)c(OCC(=O)N2CCN(C(=O)c3ccco3)CC2)c1,105%
5,Oc1ccccc1C1=NN(c2ccccc2)C(c2ccccc2)C1 (stereo not drawn),107%
6,O=S(=O)(NC1CC1)c1ccc(F)c(F)c1,101%
7,COCC1CCN(C(=O)c2ccc3oc(Cc4ccccc4)nc3c2)C1 (stereo not drawn),101%
8,COc1ccc(C(=O)NCCSc2ccccc2C)cc1,99.7%
9,Cc1ccc(Nc2nc(C)cc(C)c2C(N)=O)cc1,209% [may fluoresce violet] (active)
10,O=C(Nc1ccc(S(=O)(=O)NCC2CCCO2)cc1)c1ccc(F)cc1 (stereo not drawn),101%
11,COC(=O)Nc1ncc(CN2C(=O)c3ccccc3C2=O)s1,109%
12,O=c1c(-c2ccccc2Cl)c[nH]n1-c1ccccc1,99.8%
13,COCCNc1nc2nonc2nc1N1CCCC1c1nccs1 (stereo not drawn),90.4%
14,COc1ccccc1CNC(=O)COn1nnc2ccc(S(=O)(=O)N3CCOCC3)cc21,123%
15,COCCN(C(=O)CCC(=O)Nc1ccccn1)C(C(=O)NCCC(C)C)c1ccc(OC)cc1 (stereo not drawn),107%
16,O=C(CCC(=O)N1CCN(S(=O)(=O)c2ccccc2)CC1)NC1CCCc2ccccc21 (stereo not drawn),108%
17,Cc1onc(-c2ccccc2)c1C(=O)NNC(=S)NC(=O)c1ccc(F)cc1,176% [may fluoresce violet] (active)
18,CCC(Oc1ccccc1)C(=O)NCc1cccnc1 (stereo not drawn),101%
19,Brc1ccc2c(c1)[C@H]1OCC[C@H]1[C@@H](c1cccs1)N2,102%
20,O=c1c2c(nc3cc(-c4cccc(Cl)c4)[nH]n13)CCCC2,98.5%
21,CC(C)(C)C(=O)/C(C#N)=C/c1ccc(O)cc1,95.4%
22,Cc1ccc(S(=O)(=O)Oc2ccc(/C=N/NC(=O)c3c(Cl)cnn3C)cc2)cc1,98.8%

row,Compound,GFP response vs DMSO
1,Oc1ccc(C2Nc3cccc4cccc(c34)N2)cc1,184% (active)
2,C=CCN1CC(C)/C(=N\O)CC1C (stereo not drawn),93.2%
3,CC(C)(C)NC(=O)C(c1ccncc1)N(C(=O)CNC(=O)c1ccco1)c1ccc2c(c1)OCO2 (stereo not drawn),111%
4,CC(=O)C1=C(C)NC(=O)NC1c1ccc2c(c1)OCO2 (stereo not drawn),179% [may fluoresce violet] (active)
5,Cc1noc(C)c1NC(=O)Nc1ccc2c(c1)C(=O)N([C@H](C)CO)C[C@H](C)[C@@H](CN(C)C(=O)Nc1ccc(C(F)(F)F)cc1)O2,103%
6,C/C(=N/NS(=O)(=O)c1ccccc1)c1ccc(NC(=O)C(F)(F)F)cc1,219% (active)
7,CCOC(=O)c1sc2nc(C)nc(SCC(N)=O)c2c1C,105%
8,CCCN1C2CCCC1CC(NC(=O)c1cccc(OC)c1)C2 (stereo not drawn),93.2%
9,COc1ccc(C(=O)Nc2cccc(S(C)(=O)=O)c2)cc1,112%
10,O=C(Cc1cccs1)N(CC1CCCO1)C1(C(=O)NC2CCCCC2)CCCCC1 (stereo not drawn),88.4%
11,COc1ccc(-c2cn3cccnc3n2)cc1,101%
12,CCOC(=O)c1cnc(SCC(=O)Nc2ccccc2C(=O)OC)nc1N,98.3%
13,N#Cc1cccc(NC(=O)COC(=O)c2ccccc2C(=O)c2ccc(Cl)c([N+](=O)[O-])c2)c1,112%
14,O=C(COc1cc2oc(=O)c3c(c2cc1Cl)CCC3)NCCCN1CCOCC1,113%
15,CCOC(=O)c1c(CN2CCOCC2)n(-c2ccccc2)c2ccc(O)cc12,240% [may fluoresce violet] (active)
16,Cc1ccc(C2(c3ccc(C)cc3)NC(=O)N(Cc3c(C)noc3C)C2=O)cc1,91.9%
17,COc1cccc(-c2nc(CS(=O)(=O)CC(=O)NCCc3ccc(OC)c(OC)c3)c(C)o2)c1,98.7%
18,O=S(=O)(Nc1ccccc1)c1ccc(NS(=O)(=O)c2cccs2)cc1,94.2%
19,CCC1(C)Cc2c(sc3nnn(CC(=O)Nc4ccc(Cl)cc4)c(=O)c23)CO1 (stereo not drawn),104%
20,O=C(Nc1ccc(F)c([N+](=O)[O-])c1)C1CC(=O)N(Cc2ccccc2)C1 (stereo not drawn),101%
21,C/C(=N\NC(=O)c1ccc2ccccc2c1)c1cccnc1,91.2%
22,COc1ccccc1CN1CCN(Cc2cc(OC)c(OC)cc2OC)CC1,114%

# — PubChem BioAssay AID2016 (NMMLSC, 2009)
